This passage reports growth inhibition results from PubChem BioAssay (NCI).

Each structure is given as a SMILES string. About 79,000 compounds went through this panel and 15% of them were active in at least one assay; those are over-represented in the sample as a whole. Unmarked numbers belong to inactive results. Active and inactive are the calls of the source. Rule as the data show it: active = growth inhibition above about 70%; inactive = the rest.

Assay [1] can be described thus: NCI Yeast Anticancer Drug Screen. Data for the rad50 strain (AID 155).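 Also: 0% = growth of vehicle-only cultures of the same strain.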 As to conditions: S. cerevisiae rad50 strain growth inhibition; at 50.0 µM; active compounds read high. In outline:
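Relative growth inhibition (compound vs vehicle) was measured in yeast with a defined repair-gene alteration.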

Assay [2] in a line: NCI Yeast Anticancer Drug Screen. Data for the mec2-1 strain (AID 157). As to conditions: S. cerevisiae mec2-1 strain, at 50.0 µM, active compounds read high. In outline: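 Using mec2-1 yeast: add compound, measure growth, express inhibition versus vehicle-treated cultures.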
Assay [3] in a line: NCI Yeast Anticancer Drug Screen. Data for the sgs1 mgt1 strain (AID 161).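 Also: 0% = growth of cultures given vehicle only.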 The note with it: S. cerevisiae sgs1 mgt1 strain, at 50.0 µM, active compounds read high. In outline: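 This yeast growth screen uses a strain with defined DNA-repair lesions; compound-treated growth is compared with vehicle-treated growth.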
Assay [4] in a line: NCI Yeast Anticancer Drug Screen. Data for the cln2 rad14 strain (AID 165).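 Also: 0% = growth equal to vehicle treated cultures.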 The note with it: S. cerevisiae cln2 rad14 strain, at 50.0 µM, active compounds read high. The method in brief: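 Yeast strain cln2 rad14, bearing defects in cell cycle control and DNA repair, serves as the test system; values reflect growth inhibition compared with vehicle.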
Assay [5] is described as follows: NCI Yeast Anticancer Drug Screen. Data for the bub3 strain (AID 167). The note with it: S. cerevisiae bub3 mutant strain, at 50.0 µM, active compounds read high. In outline:
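Screening used yeast with an engineered genetic alteration affecting cell cycle control. Compound-exposed cultures were compared with vehicle cultures, and reduced growth was taken as inhibition.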

The nature of assay [6]: NCI Yeast Anticancer Drug Screen. Data for the mlh1 rad18 strain (AID 175). The note with it: S. cerevisiae mlh1 rad18 strain growth inhibition; at 50.0 µM; active compounds read high. In outline:
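Steps: expose repair-defective yeast to compound; measure growth; express inhibition against vehicle-treated controls.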

Turning to `CCCCNC(=O)NCCCC`, the growth inhibition was 5.85% in assay [1]; 3.6% in assay [2]; -5.75% in assay [3]; -4.5% in assay [4]; -2.65% in assay [5]; -0.15% in assay [6].
`O=C1CCCNn2c(nc3ncccc3c2=O)N1`: the growth inhibition in assay [1] is 17.3%; in assay [2] it was 37%; in assay [3] it was 9%; in assay [4], -20.6%; in assay [5] it was 10.1%; in assay [6] it was -41.1%.
Take `C=CCc1cc(OC)c2c(c1)C(O)CC(c1ccccc1)O2` (configuration not stated): the growth inhibition in assay [1] is 15.2%; in assay [2], -24.6%; in assay [3] it was -34.6%; in assay [4], -6.2%; in assay [5], 2.9%; in assay [6], 1.55%.
In the case of `Cc1cccc(C)c1N=Nc1sc(N)nc1C`, the growth inhibition in assay [1] is 20.4%; in assay [2] it was 10.6%; in assay [3], 6.65%; in assay [4] it was -29.9%; in assay [5], -9.65%; in assay [6] it was 22.9%.
For `CCCCC(NC(=O)c1cnc2ccccc2n1)C(=O)O` (configuration not stated), the growth inhibition in assay [1] was 22.2%; in assay [2], 14%; in assay [3] it was 15.3%; in assay [4], 4.6%; in assay [5] it was 22.3%; in assay [6], 31.6%.
Take `CCCCCCCCCCCCOc1ccc(Sc2ccc([N+](=O)[O-])cc2)cc1`: the growth inhibition in assay [1] was 30.2%; in assay [2] it was 2.55%; in assay [3], 35.1%; in assay [4], -34.3%; in assay [5] it was 5.1%; in assay [6], 25.8%.
With `O=C(Nc1cc2[nH]c(=O)c3ccccc3c2cc1[N+](=O)[O-])C(F)(F)F`, the growth inhibition in assay [1] was 40%; in assay [2], -5.85%; in assay [3] it was 10.8%; in assay [4], 0.9%; in assay [5], -12.4%; in assay [6], 0.25%.
`Nc1nc(N)[n+]([O-])c(N)c1NCO`: the growth inhibition in assay [1] is -4.85%; in assay [2], 2.9%; in assay [3], -40%; in assay [4] it was -50.8%; in assay [5] it was -14%; in assay [6], -25.3%.
As to `CC(=O)Nc1ccc(/C=N/Nc2c3ccccc3nc3ccccc23)cc1`, the growth inhibition in assay [1] was -3.3%; in assay [2] it was 13.8%; in assay [3] it was 0.3%; in assay [4], -4.4%; in assay [5], 6.75%; in assay [6], 0.4%.
In the case of `N#CC(C#N)=C1c2ccccc2Sc2ccccc21`, the growth inhibition in assay [1] is -18.6%; in assay [2] it was -0.35%; in assay [3], -2.05%; in assay [4] it was -21.3%; in assay [5], -11.5%; in assay [6], -22.2%.
Consider `CS(=O)(=O)N/N=C1/C=C2C/C(=N\NS(C)(=O)=O)C=C2C1`, for which the growth inhibition in assay [1] was 27.6%; in assay [2] it was -0.7%; in assay [3], 47.5%; in assay [4] it was 30.2%; in assay [5], -1.2%; in assay [6], 43.7%.
On to `CCCCNc1nnc(N)s1`, for which the growth inhibition is 4.65% in assay [1]; -24.2% in assay [2]; -10.3% in assay [3]; -34.5% in assay [4]; -2.2% in assay [5]; -27.9% in assay [6].
For `CC(=O)c1cccc(NC(=O)/C(=N\NC(=S)NN)C2C(=O)Nc3ccccc3S2=O)c1` (configuration not stated), the growth inhibition in assay [1] was -3.6%; in assay [2], -42.4%; in assay [3], -13.1%; in assay [4] it was -4.15%; in assay [5], -1.8%; in assay [6], -10.5%.
With `CCC(C)c1cnc(CC(C)C)c(=O)[nH]1` (configuration not stated), the growth inhibition is 8.9% in assay [1]; -44.2% in assay [2]; 17.2% in assay [3]; 4.85% in assay [4]; -9.6% in assay [5]; 0.85% in assay [6].
In the case of `CC1CN=C(c2c(O)ccc3ccccc23)S1` (configuration not stated), the growth inhibition in assay [1] is 42.9%; in assay [2] it was 31.5%; in assay [3], 79.8% (active); in assay [4], 26.8%; in assay [5], 34.4%; in assay [6] it was 61.3%.
As for `CC(Sc1ccccn1)C(=O)c1ccccc1` (configuration not stated), the growth inhibition in assay [1] is -1.55%; in assay [2], -6.75%; in assay [3], -4.05%; in assay [4], -52.5%; in assay [5] it was -9.05%; in assay [6] it was 1.2%.
For `CC(=O)NNC(=O)c1ccccc1CO`, the growth inhibition in assay [1] is -18.8%; in assay [2] it was -15%; in assay [3], -4.55%; in assay [4], 10.4%; in assay [5], -2%; in assay [6], 20.9%.
`Cn1cnc2nc(N)[nH]c(=O)c21`: the growth inhibition in assay [1] was 37.2%; in assay [2], 6.45%; in assay [3], 2.5%; in assay [4] it was -14.4%; in assay [5], -0.95%; in assay [6], 13.7%.
For the compound `COc1cc(OC)c2nccc(NCCCN(C)C)c2c1[N+](=O)[O-]`, the growth inhibition in assay [1] was 4.75%; in assay [2], -22.4%; in assay [3], 5.75%; in assay [4], 21.6%; in assay [5] it was -3.4%; in assay [6], 4.75%.
As for `COC(=O)CCCCl`, the growth inhibition was -51% in assay [1]; -56.4% in assay [2]; -38% in assay [3]; 8.25% in assay [4]; -21% in assay [5]; -15.6% in assay [6].
With `CC(C)CCCC(C)C1CCC2(C)C3=C(CCC12C)C1(C)CCC(=O)C(C)(C)C1CC3` (configuration not stated), the growth inhibition in assay [1] was 73.1% (active); in assay [2], 57.2%; in assay [3], 83.5% (active); in assay [4], 44.5%; in assay [5], 14.6%; in assay [6], 34%.
In the case of `N#CC(c1ccccc1)N(CCCCCCN(C(=O)c1ccccc1)C(C#N)c1ccccc1)C(=O)c1ccccc1` (configuration not stated), the growth inhibition in assay [1] is 17.1%; in assay [2] it was 37%; in assay [3], 20.3%; in assay [4], 13.1%; in assay [5], 40.4%; in assay [6], -29.1%.
